Source: PubChem (National Center for Advancing Translational Sciences (NCATS))
In the library only some 1.2% were active in any assay of this set; here they are far more common.
aGal spleen mod: alpha-galactosidase A (human) modulation; hit rate 0.008% among 240,000; Potency, µM (doses to about 80 µM), for the others: at the top dose activity change, negative = inhibition, usual class: inhibitors; AID 2107; human spleen homogenate, 4MU-alpha-Gal fluorescence, 40 min; P06280;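 also: potency is read from the fitted curve at half-maximal effect; 0% = enzyme with vehicle and -100% = no enzyme basal signal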
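Inhibition or activation of alpha-galactosidase in human spleen homogenate is scored by 4-MU fluorescence after 40 min at 37C, pH 5.0, with 1 mM substrate. AC50s come from concentration-response fitted to the Hill equation.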
ERK EGF inh: blocks ERK signaling stimulated by EGF. Potency, µM (top dose mostly 11.5 µM), for inactives: top-dose activity change, negative = inhibition, most hits filed as inhibitors. HEK293-V1b, EGF-stimulated phospho-ERK AlphaScreen. hit rate 0.41% among 130,000. AID 1454;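 also: potency is read from the fitted curve at half-maximal effect; plate controls were stimulated vehicle wells for no effect and unstimulated vehicle basal for full effect; nearly all actives have a fitted effect of over 55% in size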
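Stably V1b-transfected HEK293 cells; 30 min compound, then EGF 25 nM final for 5 min at 37C; 10 min lysis; phospho-ERK by AlphaScreen after 5 hr beads at room temperature.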
HTT aggregate: mutant huntingtin aggregation inhibition; hit rate 1.1% among 220,000; PC12 HttQ103-GFP aggregates, Acumen cytometry, 40 h; Potency, µM (top dose mostly 46.1 µM), without a hit: at the highest dose activity change, negative = inhibition, usual class: inhibitors; also: potency is read from the fitted curve at half-maximal effect; % is scaled to controls: 0 for no effect and ±100 for the full control effect; nearly all actives have a fitted effect of over 60% in size
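PC12/HTTQ103-GFP, ecdysone-inducible; teb 100 nM; cpd qHTS titration; GFP aggregates read on laser cytometer, Ex 488/Em 500-530 nm.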
HTT cytoprotect: cytoprotection in Huntington HTT-Q103 PC12 cell model; hit rate 0.14% among 230,000; AID 1471; PC12 HTT-Q103 induced, cytoprotection, ATP luminescence, 40 h; Potency, µM (highest dose often 56.4 µM), inactives show cytoprotection (ATP increase), most hits filed as activators; also: potency is read from the fitted curve at half-maximal effect; % of control where 0% means no effect; nearly all actives have a fitted effect of over 45% in size
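Compounds were screened for protection of PC12 cells against cell death after tebufenozide induction (100 nM final) of mutant Huntingtin exon 1 (Q103) fused to GFP.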
GLA inh pH 4.5: alpha-galactosidase A (human) inhibition, pH 4.5; P06280; purified enzyme, 4-MU-alpha-Gal fluorescence, pH 4.5; activity change, negative = inhibition, % at 105 µM; 230,000 tested, under 10 active;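 also: 0% = full activity with enzyme and -100% = basal without enzyme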
Target sequence (P06280 whole entry, looked up): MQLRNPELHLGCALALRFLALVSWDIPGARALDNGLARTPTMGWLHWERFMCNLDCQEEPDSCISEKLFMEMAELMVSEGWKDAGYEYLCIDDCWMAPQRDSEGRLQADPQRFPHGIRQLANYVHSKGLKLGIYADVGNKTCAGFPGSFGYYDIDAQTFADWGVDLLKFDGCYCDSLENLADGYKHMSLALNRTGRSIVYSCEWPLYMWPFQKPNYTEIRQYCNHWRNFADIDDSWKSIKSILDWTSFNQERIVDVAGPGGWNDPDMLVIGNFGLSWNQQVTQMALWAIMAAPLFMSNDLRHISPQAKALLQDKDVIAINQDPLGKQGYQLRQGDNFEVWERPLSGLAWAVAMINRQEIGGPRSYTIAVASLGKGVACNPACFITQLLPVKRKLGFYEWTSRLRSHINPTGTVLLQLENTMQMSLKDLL
Numbers without * were called inactive; ? = inconclusive; . = no result shown; ! = not confirmed by another sample; [ ] = remark or other dose. Calls follow the shape of the dose curve; as a rule, active = well fitted curve in the direction sought with a large enough effect; inconclusive = small, poorly fitted or top-dose-only effect, or another doubt; inactive = no such curve, though single readings can be large; an effect the other way counts as inactive or inconclusive.

SMILES	aGal spleen mod	ERK EGF inh	HTT aggregate	HTT cytoprotect	GLA inh pH 4.5
O=c1c2c(nc3c(-c4ccccc4)c[nH]n13)CCC2	1.2%	.	-24.1%	-22.9%	12.4
Cc1[nH]c(C)c(Cl)c(=O)c1Cl	7.3%	7.9%	8.3%	?	-2.8
CC1CCCCC1n1c(=S)[nH]c2ccccc2c1=O (centres undefined)	5.3%	.	20µM*	-2.0%[0.074 µM]	-19.0
CC(=O)Oc1ccc2c(c1)Oc1cc(OC(C)=O)ccc1C21OC(=O)c2ccccc21	-1.8%	4.1%	0.316µM*	14.1%[10 µM]	-12.6
COc1ccc(N/N=C(\C#N)C(N)=O)cc1	-4.1%	-1.5%	-12.1%	0.2%[10 µM]	-2.2
CN(C)S(=O)(=O)c1ccc2c(c1)nc(CCC(=O)NCC1CCCCC1)n2C	-0.3%	.	7.6%	17.7%[10 µM]	1.3
Cc1cc(=O)[nH]c(Nc2cccc(C(F)(F)F)c2)n1	14.7%	.	11.2µM*	10.8%	0.2
CC[C@H](C)C(N)C(=O)O (some centres undefined)	-5.6%	.	.	.	.
CC(C)c1ccc(N2C(=O)CC(Sc3nc4ccccc4o3)C2=O)cc1 (centres undefined)	-9.0%	.	3.55µM*	-148.3%	-3.1
C[C@@]12C=Cc3occc3[C@H]1CC[C@@]13C[C@@H](CC[C@H]12)[C@@](O)(CO)C3	-9.2%	.	.	.	.
Cc1ccc2oc(-c3ccccc3C(=O)O)cc(=O)c2c1	3.8%	.	8.5%	14.5%[0.074 µM]	11.1
CC(C)c1ccc2c(c1)CC[C@@H]1[C@@](C)(CN)CCC[C@@]21C	.	.	.	-80.6%	.
CC(=O)c1c(C(C)=O)c(C)n(-c2ccc(O)cc2)c1C	-3.0%	.	-1.6%	-19.9%	7.8
O=[N+]([O-])c1ccc(Oc2ccc(F)cc2)c2ccncc12	12.2%	.	10µM*	-2.6%	2.4
c1cc2[nH]snc2c2nc(C3CC3)nc12	-10.2%	.	11.2µM*	9.5%	-2.0
CC(C)Nc1ncnc2ccc(Br)cc12	5.1%	-4.5%	6.31µM*	.	3.1
O=C(Nc1cccc(C(=O)N2CCN(Cc3ccccc3)CC2)c1)c1ccccc1	-8.2%	.	11.2µM*	-11.2%	-2.4
COC(=O)c1cc(OC)c(OC)cc1NC(=O)CN1CCCCC1	-5.8%	.	0.631µM*	-0.2%[0.074 µM]	0.2
Cc1ccc(C)c(-c2ccc(C(=O)O)o2)c1	10.6%[181 µM]	.	.	?	7.1
COc1cccc2nc(-c3cccs3)nc(NN3C(=O)C=C(C)C3=O)c12	-2.3%	.	.	.	.
O=C(NC(c1ccc(Cl)cc1)c1cc(Cl)c2cccnc2c1O)c1cccnc1 (centres undefined)	5.7%	-2.4%	8.91µM*	-71.4%[10 µM]	-2.5
O=C(O)c1ccc(NC2=C/C(=N/S(=O)(=O)c3ccccc3)c3ccccc3C2=O)cc1	-3.9%	?	15.8µM*	-179.7%	5.2[21.1 µM]
FC(F)(F)c1ccccc1-c1nc(NC2CCNCC2)c2ccccc2n1	15.3%	.	.	25.7%	.
Cc1nn(-c2ccccc2)c(NC(=O)NS(=O)(=O)c2ccc(Cl)cc2)c1C#N	2.3%	.	.	.	.
O=C(O)c1ccc(NS(=O)(=O)c2ccc3c(c2)C(=O)c2ccccc2C3=O)cc1	7.6%	-5.2%	-2.0%[9.22 µM]	3.9%[10 µM]	-11.9
SMILES	aGal spleen mod	ERK EGF inh	HTT aggregate	HTT cytoprotect	GLA inh pH 4.5
COc1ccccc1C(=O)/C=C/c1ccc(N2CCCCC2)c([N+](=O)[O-])c1	-16.0%	15.8µM*	?	11.0%[10 µM]	-11.7
c1ccc(N2CCN(c3ncnc4sc5c(c34)CCC5)CC2)cc1	-8.9%	.	11.2µM*	-14.3%	-8.9
Cc1cc(NC(=O)c2cc(-c3cccs3)on2)no1	2.8%	.	7.08µM*	-35.6%	-0.6
Nc1ncnc(Nc2ccccn2)c1[N+](=O)[O-]	7.0%	-1.9%	?	?	1.3
Cn1c(=O)n(C)c2cc([N+](=O)[O-])c(N3CCN(S(=O)(=O)c4ccc(C(C)(C)C)cc4)CC3)cc21	20.9%	.	12.6µM*	16.1%[10 µM]	-7.7
O=C(CSc1cccc[n+]1[O-])Nc1ccc(C(F)(F)F)cc1[N+](=O)[O-]	-2.8%	3.3%	4.0%	19.2%[10 µM]	1.0
c1ccc(CCNc2ncnc3scc(C4COc5ccccc5O4)c23)cc1 (centres undefined)	-2.2%	.	-21.1%	-58.5%	7.4
COc1ccc(C(=O)N2CCC[C@@]3(CCN(C(=O)Nc4ccccc4)C3)C2)cc1	11.1%	-1.9%	.	?	.
Cc1nnc(-c2ccccc2)c(=O)n1/N=C/c1c(O)ccc2ccccc12	-1.6%	.	3.16µM*	-50.7%	-1.3
NNC(=O)c1ccc(N2CCc3ccccc32)c([N+](=O)[O-])c1	-7.0%	?	-8.7%	14.7%[10 µM]	0.5
CCCCCCCCCCCCCCCC[n+]1ccc(C(N)=O)cc1	-0.9%	?	1.4%	11.2%[10 µM]	-12.6
NCCCC[C@H](NC(=O)[C@H](Cc1c[nH]c2ccccc12)NC(=O)[C@H](CC(=O)O)NC(=O)[C@H](Cc1cnc[nH]1)NC(=O)[C@H](CO)NC(=O)[C@H](Cc1c[nH]c2ccccc12)NC(=O)[C@H](Cc1cnc[nH]1)NC(=O)[C@@H]1CCC(=O)N1)C(=O)N1CCC[C@H]1C(=O)NCC(N)=O	2.1%	.	.	.	.
CC(=O)O[C@@]1(C(C)=O)CCC2C3C=C(Cl)C4=CC(=O)C5CC5[C@@]4(C)C3CC[C@]21C (some centres undefined)	14.1%	6.1%	.	-78.2%	4.1
C/C=C1/C(=O)C[C@@H]2[C@H]3CCC4=CC(=O)CC[C@]4(C)[C@@H]3CC[C@]12C	-13.9%	.	.	3.2%	.
O=C1[C@@H]2C=CC=CC2=NC(=S)N1CCN1CCC(=C(c2ccc(F)cc2)c2ccc(F)cc2)CC1	.	.	.	23.4%[1.9 µM]	.
O=[N+]([O-])c1ccc2ncnc(Nc3ccc4c(c3)OCCO4)c2c1	-2.0%	5.4%	14.1µM*	-62.4%	-5.2
CCn1cc(C(=O)NCc2ccco2)c(=O)c2cc(S(=O)(=O)N3CCC(C)CC3)ccc21	4.9%	.	?	-61.9%[0.074 µM]	-10.2
COC(=O)[C@@H](NC(=O)c1cc(-c2ccccc2)nc2ccccc12)c1ccccc1	.	.	.	-20.7%[1.9 µM]	.
N=C(N)c1ccc(/C=C\c2ccc(C(=N)N)cc2)cc1	.	.	.	13.7%[10 µM]	.
O=C(NCc1ccccc1)C(c1cccs1)N(C(=O)c1csnn1)C1CC1 (centres undefined)	3.3%	.	-14.1%	-7.8%	-6.1
COCc1cc(C)nc(OCC(=O)N/N=C/c2ccc(O)cc2O)c1C#N	6.1%	-15.2%	?	23.1%	-7.4
O=c1c2c(nc3c(-c4cccc(Br)c4)c[nH]n13)CCCC2	-1.6%	.	3.55µM*	-37.3%[10 µM]	0.8
